Among the data in PubChem BioAssay (NCI) are growth values, retold here.

Common to all, as to assay: NCI-60 one-dose screen, 48 h (100 = growth as untreated, 0 = no growth, -100 = all killed)
Conditions in all cases: 10 µM unless noted

Assay [1] relates to HCT-15 colon.
Assay [2] deals with HT29 colon.
In assay [3] the test system is SNB-75 CNS.
In assay [4] the test system is SNB-19 CNS.
Assay [5] has as its system U251 CNS.
Assay [6] relates to PC-3 prostate.
Assay [7] relates to SK-MEL-5 melanoma.
In assay [8] the test system is UACC-62 melanoma.
In assay [9] the test system is LOX IMVI melanoma.
Assay [10] relates to SK-MEL-28 melanoma.
Assay [11] relates to SK-MEL-2 melanoma.
For assay [12], the system named is EKVX NSCLC.
The test system of assay [13] is SN12C renal.
In assay [14] the test system is UO-31 renal.
In assay [15] the test system is TK-10 renal.
For assay [16], the system named is ACHN renal.
The subject of assay [17] is CAKI-1 renal.
Assay [18] concerns A498 renal.
Assay [19] deals with CCRF-CEM leukemia.
In assay [20] the test system is MOLT-4 leukemia.

Values joined by “and” are separate entries in the source; they are usually repeats but may differ in a detail not shown here. Equal values may be shown once. This is part of a sample that, as a whole, favours compounds with a hit. Of some 83,000 tested, about 20% had one in any assay.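 The test compound was applied at a single concentration to cells in 96-well plates for 48 hours, and percent growth was recorded.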 Values without a mark were called inactive. Active and inactive are the calls of the source. The calls were made as follows: active = growth percent below 10; inactive = the rest.

For `COc1cc(NS(=O)(=O)C(C)C)cc(-c2cc(-c3ccc(N4CCNCC4)cc3)cnc2N)c1`, the growth in assay [1] was 112%; in [2] it was 31.9%; in assay [3] it was 53.7%; in [4], 94.2%; in assay [5] it was 77.1%; in assay [6], 72%. In addition, the growth in [7] was 102%; in [8] it was 110%; in assay [9], 67.3%; in assay [10] it was 107%; in assay [11], 117%; in assay [12] it was 109%. Besides, the growth is 64.6% in assay [13]; 70% in [14]; 115% in assay [15]; 93.2% in assay [16]; 87.1% in [17]; 75.3% in [18]. For the same compound, the growth in [19] is 66.7%; in assay [20] it was 37.2%.

Turning to `COc1ccc(/C(C)=C(\c2ccc(OCCN3CCOCC3)cc2)c2ccc(OC(=O)C3CCCCC3)cc2)cc1`, the growth is 102% in [1]; 102% in assay [2]; 110% in assay [3]; 107% in assay [4]; 103% in assay [5]; 104% in assay [6]. Also, the growth is 110% in assay [7]; 110% in [8]; 102% in assay [9]; 106% in assay [10]; 104% in assay [11]; 107% in assay [12]. Also, the growth in [13] is 113%; in assay [14], 101%; in assay [15], 104%; in assay [16], 98%; in assay [17], 101%; in [18], 110%. The values for the growth in [19] and in assay [20] were 111% and 117%, respectively.

As to `N#Cc1c(-c2cccc(F)c2)cc(-c2cccnc2)[nH]c1=O`, the growth was 104% in assay [1]; 104% in assay [2]; 97.1% in assay [3]; 99.9% in assay [4]; 101% in assay [5]; 101% in assay [6]. In addition, the growth in assay [7] is 104%; in [8] it was 97.5%; in assay [9], 98.8%; in [10], 104%; in [11], 110%; in assay [12] it was 106%. The growth in [13] is 96.4%; in assay [14], 90.2%; in assay [15], 106%; in [16] it was 101%; in [17], 95.9%; in assay [18] it was 116%. In addition, the growth in assay [19] is 104%; in assay [20], 99.7%.

With `Nc1ccccc1SC(CC(=O)c1ccccc1)c1ccc([N+](=O)[O-])cc1` (stereo not given), the growth in [1] was 87.7% and 59%; in [2], 19.7% and 39.1%; in [3] it was 84.6% and 80.8%; in assay [4], 93.2% and 101%; in [5], 62.6% and 57.4%; in [6] it was 70.9% and 59.6%. The growth is 105% in assay [7]; 90.9% and 84.5% in assay [8]; 41.7% and 45.5% in assay [9]; 94.4% and 99.6% in [10]; 137% and 87.4% in assay [11]; 97.1% in assay [12]. Also, the growth is 94% and 92.5% in assay [13]; 55.1% and 39.2% in assay [14]; 118% and 109% in assay [15]; 99.8% and 93.6% in [16]; 70.2% and 91.7% in assay [17]; 94.6% and 99.5% in [18]. In addition, the growth in assay [19] is 69.2% and 51.9%; in [20] it was 82.3% and 61.6%.

On to `COc1ccc(-c2ccc(-c3ccc(C(=N)N)cn3)s2)cc1Cl`, for which the growth was -72.5% (active) in assay [1]; -52.6% (active) in assay [2]; -98.4% (active) in assay [3]; -73.9% (active) in [4]; -62.2% (active) in assay [5]; -80.9% (active) in [6]. In addition, the growth in [7] was -48.4% (active); in assay [8], -92.3% (active); in assay [9], -84.5% (active); in [10], -86.6% (active); in assay [11] it was -54% (active); in [12], -58.4% (active). The growth in [13] was -81% (active); in assay [14], -89.9% (active); in assay [15], -73.1% (active); in [16] it was -98.2% (active); in assay [17] it was -98.4% (active); in [18], 99%. Moreover, the growth is -36.1% (active) in [19] and -31.5% (active) in assay [20].

As for `O=C(N/N=C/c1ccc(O)cc1O)c1cccc(Nc2ccnc(C(F)(F)F)c2)c1`, the growth was 27.3% in assay [1]; 41.6% in assay [2]; 32.2% in assay [3]; 35.5% in assay [4]; 32.1% in assay [5]; 61% in [6]. Moreover, the growth in assay [7] is 33.7%; in assay [8], -8.61% (active); in [9], 13.7%; in assay [10], 31.1%; in assay [11] it was 60.7%; in [12], 28%. For the same compound, the growth was 25% in assay [13]; 34.7% in assay [14]; 42.6% in assay [15]; 30.3% in assay [16]; 40.3% in [17]; 44.9% in assay [18]. In addition, the growth in assay [19] is 6.22% (active); in assay [20], 12.2%.

For the compound `COc1ccc(/C=C2\COc3ccc(O)c(O)c3C2=O)c(OC)c1OC`, the growth in assay [1] is 1.33% (active); in [2] it was 44.7%; in [3], 37.9%; in assay [4], 28.2%; in assay [5], 14.4%; in [6] it was 36.8%. In addition, the growth in [7] is 35.5%; in assay [8], -56.9% (active); in assay [9], 0.166% (active); in [10], 58%; in assay [11] it was 70.3%; in assay [12], 65.7%. Also, the growth in assay [13] is 0.808% (active); in [14], -5.7% (active); in [15], 45.1%; in assay [16], 12.5%; in [17], 39%; in assay [18], 109%. For the same compound, the figures for the growth in [19] and in assay [20] were 3.07% (active) and 1.41% (active), respectively.
